Results taken from PubChem BioAssay (EPA / NIEHS).
Records with an inconclusive call do not appear. Calls of active or inactive are those of the source. The calls were made as follows: active = hit-call score of the fitted dose curve at least 0.9, where 1 is the maximum; inconclusive = response in the unintended direction; inactive = score below 0.9.

The compounds below were run against human Peroxisome Proliferator-activated Receptor delta (PPARd), PPARD (gene 5467) (UniProt Q03181) (assay: ATG_PPARd_TRANS: Attagene TRANS-FACTORIAL HepG2 Assay for human Peroxisome Proliferator-activated Receptor delta (PPARd) (AID 2283002)).
Chain of human Peroxisome Proliferator-activated Receptor delta (PPARd), PPARD (gene 5467) (Q03181 whole entry, looked up): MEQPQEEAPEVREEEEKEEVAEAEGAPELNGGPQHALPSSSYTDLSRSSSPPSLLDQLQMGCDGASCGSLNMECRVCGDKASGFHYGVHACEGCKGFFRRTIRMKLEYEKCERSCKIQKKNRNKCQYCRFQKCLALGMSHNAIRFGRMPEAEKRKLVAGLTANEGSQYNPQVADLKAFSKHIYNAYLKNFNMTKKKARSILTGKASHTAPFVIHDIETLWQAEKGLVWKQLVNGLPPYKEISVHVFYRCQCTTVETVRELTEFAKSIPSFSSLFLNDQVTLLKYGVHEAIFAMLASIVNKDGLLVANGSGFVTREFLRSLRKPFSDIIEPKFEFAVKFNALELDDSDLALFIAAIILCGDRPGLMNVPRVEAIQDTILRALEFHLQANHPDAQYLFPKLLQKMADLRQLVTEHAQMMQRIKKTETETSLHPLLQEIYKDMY
Method: ATG_TRANS is a cell-based, multiplexed-readout assay that uses HepG2, a human liver cell line, with measurements taken at 24 hours after chemical dosing in a 24-well plate.ATG_PPARd_TRANS is one of 30 assay component(s) measured or calculated from the ATG_TRANS assay. It is designed to make measurements of mRNA induction, a form of inducible reporter, as detected with fluorescence intensity signals by Reverse transcription polymerase chain reaction (RT-PCR) and Capillary electrophoresis technology.Data from the assay component ATG_PPARd_TRANS was analyzed into 1 assay endpoint. This assay endpoint, ATG_PPARd_TRANS, was analyzed in the positive analysis fitting direction relative to DMSO as the negative control and baseline of activity. Using a type of inducible reporter, measures of mRNA for gain-of-signal activity can be used to understand the reporter gene at the transcription factor-level as they relate to the gene PPARD. Furthermore, this assay endpoint can be referred to as a primary readout, because this assay has produced multiple assay endpoints where this one serves a reporter gene function. To generalize the intended target to other relatable targets, this assay endpoint is annotated to the nuclear receptor intended target family, where the subfamily is non-steroidal.
Human liver HepG2 cells are transiently transfected with multiple reporter transcription units (MRTUs) in 6-well plates using FuGene 6 reagent (Roche; 3 ml FuGene/1 mg DNA). The MRTU constructs are regulated by a cis-regulating element (promoter). […] A major difference between the CIS and TRANS system is that in CIS activities of endogenous TFs are measured, whereas the TRANS assay evaluates changes in activities of exogenous, chimeric NR-Gal4 proteins. […] At the end of 24 hour incubation, total RNA was isolated using TriZol reagent (Invitrogen). The isolated RNA is then reverse-transcribed using oligo(dT) primer and Mo-MLV reverse transcriptase (Invitrogen) with DNAse I (Ambion) treatment for 30 min. The one-tenth of the produced cDNA was amplified by PCR using Taq DNA polymerase (Invitrogen) and two reporter sequence-specific primers. The PCR products were fluorescently labeled by primer extension with 6-arboxyfluorescein (6-FAM) 5'-labeled reporter sequence-specific primer (2 min at 95 C, 20 s at 68 C and 10 min at 72 C) and these products were digested with 5U of HpaI (New England Biolabs) for 2h at 37 C. The fragments were purified using Qiaquick PCR columns (Qiagen), analyzed on an ABI 3130xL genetic analyzer (Applied Biosystems) with peak positions identified by using a set of X-rhodamine (ROX)-labeled MapMarker1000 molecular weight standards (BioVentures). The raw capillary electrophoresis data was processed using Attagraph software (Attagene).
For `CCCCOC(=O)[C@@H](C)Oc1ccc(Oc2ccc(C#N)cc2F)cc1`, the outcome was “inactive”.
`CCNc1nc(Cl)nc(NC(C)(C)C#N)n1` was tested, and the outcome was “inactive”.
For `CN(C)NC(=O)CCC(=O)O`, the outcome was “inactive”.
`CCC(=NOC/C=C/Cl)C1=C(O)CC(C2CCOCC2)CC1=O` (stereo not given) was tested, and the outcome was “inactive”.
In the case of `CNC(=O)ON=C(C)SC`, the outcome is reported as “inactive”.
In the case of `CNc1cnn(-c2cccc(C(F)(F)F)c2)c(=O)c1Cl`, the outcome is reported as “inactive”.
For `N#CSCSC#N`, the outcome was “inactive”.
In the case of `CCCCOC(=O)c1ccccc1C(=O)O`, the outcome is reported as “inactive”.
With `CC(C)N(C(=O)SCC(Cl)=C(Cl)Cl)C(C)C` the outcome was “inactive”.
With `CCOP(=S)(OCC)SCCSCC` the outcome was “inactive”.
For `CCOP(=S)(OCC)Oc1ccc([N+](=O)[O-])cc1`, the outcome was “inactive”.
`CCCCSP(=O)(SCCCC)SCCCC` was tested, and the outcome was “inactive”.
`O=[N+]([O-])c1cc(C(F)(F)F)c(Cl)c([N+](=O)[O-])c1Nc1ncc(C(F)(F)F)cc1Cl` was tested, and the outcome was “inactive”.
For `CNC(=O)ON=C(SC)C(=O)N(C)C`, the outcome was “inactive”.
For `CCOP(=S)(Oc1cnc(C(C)(C)C)nc1)OC(C)C` (stereo not given), the outcome was “inactive”.
For `C#CCC1=C(C)C(OC(=O)C2C(C=C(C)C)C2(C)C)CC1=O` (stereo not given), the outcome was “inactive”.
`Cc1cc(C2CC2)nc(Nc2ccccc2)n1` was tested, and the outcome was “inactive”.
For `CCOC(=O)COc1cc(-c2nn(C)c(OC(F)F)c2Cl)c(F)cc1Cl`, the outcome was “inactive”.
In the case of `CCOP(=S)(OCC)OC(Cl)C(Cl)(Cl)Cl` (stereo not given), the outcome is reported as “inactive”.
With `CCOP(=S)(OCC)Oc1cc(C)nc(C(C)C)n1` the outcome was “inactive”.
For `CC(C1CC1)C(O)(Cn1cncn1)c1ccc(Cl)cc1` (stereo not given), the outcome was “inactive”.
`COc1ccc(C(=CC(=O)N2CCOCC2)c2ccc(Cl)cc2)cc1OC` was tested, and the outcome was “inactive”.
In the case of `CCC(CC)Nc1c([N+](=O)[O-])cc(C)c(C)c1[N+](=O)[O-]`, the outcome is reported as “inactive”.
With `CC(C)[C@H](C(=O)O[C@H](C#N)c1cccc(Oc2ccccc2)c1)c1ccc(Cl)cc1` the outcome was “inactive”.
`CNC(=O)Oc1cccc2c1OC(C)(C)O2` was tested, and the outcome was “inactive”.
`CCOP(=S)(OCC)Oc1ccc2c(C)c(Cl)c(=O)oc2c1` was tested, and the outcome was “inactive”.
In the case of `CCOC(=O)CC(SP(=O)(OC)OC)C(=O)OCC` (stereo not given), the outcome is reported as “inactive”.
In the case of `CC(Oc1cccc(Cl)c1)C(=O)O` (stereo not given), the outcome is reported as “inactive”.
In the case of `CON=C(C(=O)OC)c1ccccc1CON=C(C)c1cccc(C(F)(F)F)c1`, the outcome is reported as “inactive”.
`CSC1=N[C@@](C)(c2ccccc2)C(=O)N1Nc1ccccc1` was tested, and the outcome was “inactive”.
With `CCc1cccc(CC)c1N(COC)C(=O)CCl` the outcome was “inactive”.
In the case of `Nc1nc(N)nc(NC2CC2)n1`, the outcome is reported as “inactive”.
`Cc1nn(-c2cc(NS(C)(=O)=O)c(Cl)cc2Cl)c(=O)n1C(F)F` was tested, and the outcome was “inactive”.
`C[Si](Cn1cncn1)(c1ccc(F)cc1)c1ccc(F)cc1` was tested, and the outcome was “inactive”.
`COP(=O)(OC)C(O)C(Cl)(Cl)Cl` (stereo not given) was tested, and the outcome was “inactive”.
With `Nc1c(Cl)cc([N+](=O)[O-])cc1Cl` the outcome was “inactive”.
With `CCOP(=O)(NC(C)C)Oc1ccc(SC)c(C)c1` (stereo not given) the outcome was “inactive”.
`COP(=O)(OC)OC(Br)C(Cl)(Cl)Br` (stereo not given) was tested, and the outcome was “inactive”.
`C=C(C)[C@H]1Cc2c(ccc3c2O[C@@H]2COc4cc(OC)c(OC)cc4[C@@H]2C3=O)O1` was tested, and the outcome was “inactive”.
`FC(F)C(F)(F)OCC(Cn1cncn1)c1ccc(Cl)cc1Cl` (stereo not given) was tested, and the outcome was “inactive”.
